Experimental data from PubChem BioAssay (NCATS).
Results filed as inconclusive are left out. A number with no mark means an inactive call. Active and inactive are the calls of the source. Calls follow the shape of the dose curve; as a rule, active = well fitted inhibition curve with a large enough effect; inconclusive = small, poorly fitted or top-dose-only effect; inactive = flat fitted curve, though single readings scatter.

Molecular target: Calcium and integrin-binding protein 1 (Homo sapiens) (UniProt Q99828)
Sequence (Q99828 whole entry, looked up): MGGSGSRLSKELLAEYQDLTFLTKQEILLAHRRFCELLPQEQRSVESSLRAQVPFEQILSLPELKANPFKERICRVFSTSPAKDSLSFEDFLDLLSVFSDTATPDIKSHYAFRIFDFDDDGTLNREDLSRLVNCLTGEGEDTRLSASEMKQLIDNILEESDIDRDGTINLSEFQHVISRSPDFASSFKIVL
Experiment: Primary qHTS for Identification of Calcium Integrin Binding Protein 1 (CIB1) Competitor (AID 1508620);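 also: GST tagged CIB1 binding a fluorescein labelled alphaIIb integrin peptide tracer; top concentration of the series differs between compounds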
Settings: CIB1-GST / FITC-alphaIIb peptide fluorescence polarization; series mostly up to 57.7 µM; activity change, negative = inhibition: at the top concentration
How it was run: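 Fluorescence polarization competition: GST-tagged CIB1 (1 uM final) preincubated with compound 15 min at room temperature, then FITC-labelled alphaIIb peptide (100 nM final) added. After 15 min at room temperature, polarization read at Ex 480/Em 540.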
% is scaled to controls: 0 for no effect and ±100 for the full control effect.

Structure (SMILES) | activity change, negative = inhibition
C=C(C)[C@@H]1CC[C@]2(CO)CC[C@]3(C)[C@H](CC[C@@H]4[C@@]5(C)CC[C@H](O)C(C)(C)[C@@H]5CC[C@]43C)[C@@H]12 | 3.05%
O=C(/C=C/c1ccc(O)cc1)OCC1OC(O)C(OC2OC(CO)C(O)C(O)C2O)C(O)C1O (configuration not stated) | -0.0414%
CN(C)CCC[C@]1(c2ccc(F)cc2)OCc2cc(C#N)ccc21 | 1.14% [at 114 µM]
O=C(/C=C/c1ccc(O)c(O)c1)O[C@H]1[C@H](OC2CCCCC2O)O[C@H](CO)[C@@H](O)[C@@H]1O (some centres not stated) | 1.94%
CC(C)/C=C1/NC(=O)C(C(C)C)n2c1nc1c(O)cccc1c2=O (configuration not stated) | 4.16%
C/C=C(\C)C(=O)OC[C@H]1O[C@H](O[C@H]2O[C@H](CO)[C@@H](O)[C@H](O)[C@H]2O[C@@H]2O[C@H](CO)[C@@H](O)[C@H](O)[C@H]2O)[C@H](O[C@@H]2O[C@H](CO)[C@@H](O)[C@H](O)[C@H]2O)[C@@H](O)[C@@H]1O | -0.899% [at 30.2 µM]
CC1=CCC(O)C2(C)CCC3C(C)C(=O)OC3C12 (configuration not stated) | -0.785% [at 114 µM]
C[C@@H]1C[C@@H](O)[C@@]2(CO)C(CO)=CCC[C@@H]2[C@@]12C[C@@H](c1ccoc1)OC2=O | -9.36%

Tested on: not listed separately
Experiment: Primary qHTS for inhibitors of nuclear receptor binding SET domain protein 2 (NSD2) in an isogenic RCH-ACV NSD2 p.E1099K mutant (9B) (AID 1645876); also: nearly all actives have a fitted effect of over 70% in size
Settings: RCH-ACV (leukaemia line) NSD2 E1099K (9B) viability, CellTiter-Glo, 72 h; series mostly up to 44.9 µM; activity change, negative = viability loss: at the top concentration

Structure (SMILES) | activity change, negative = viability loss | outcome
C=C(C(=O)O)C1CC(OC(=O)CC(C)CC)C2(C)CCCC(=C)C2C1 (configuration not stated) | -18.8% | –
COC(=O)[C@H](O)[C@H]1C(C)(C)[C@H](OC(C)=O)[C@@]2(O)C(=O)[C@]1(C)C1CC[C@]3(C)C(CC(=O)O[C@H]3c3ccoc3)[C@]13O[C@@H]32 (some centres not stated) | -22.3% [at 17.3 µM] | –
CC1C(=O)OCC2=CC[N+]3([O-])CCC(OC(=O)C(C)(O)C1(C)O)C23 (configuration not stated) | – | inactive
COc1cc(C(CO)CO[C@@H]2O[C@H](CO)[C@@H](O)[C@H](O)[C@H]2O)ccc1O (some centres not stated) | -5.58% | –
CC(=O)O[C@@H]1C(=O)C(C)=C(CCC(C)CC(=O)O)[C@@]2(C)CCCC(C)(C)C12 (some centres not stated) | -12.1% | –
C[C@@H]1O[C@@H](O[C@H]2[C@H](OC(=O)[C@]34CCC(C)(C)C[C@H]3C3=CCC5[C@@]6(C)CC[C@H](O[C@@H]7O[C@H](CO[C@@H]8OC[C@H](O)[C@H](O)[C@H]8O[C@@H]8OC[C@@H](O)[C@H](O)[C@H]8O)[C@@H](O)[C@H](O)[C@H]7O)C(C)(C)C6CC[C@@]5(C)[C@]3(C)C[C@H]4O)O[C@H](CO)[C@@H](O)[C@@H]2O)[C@H](O[C@@H]2O[C@H](CO)[C@@H](O)[C@H](O)[C@H]2O)[C@H](O)[C@H]1O[C@@H]1OC[C@@H](O)[C@H](O[C@@H]2OC[C@@H](O)[C@H](O)[C@H]2O)[C@H]1O (some centres not stated) | 4.39% [at 4.96 µM] | –
CC1=CCC[C@@H]2[C@@](C)(CCc3ccoc3)[C@H](C(=O)O)CC[C@@]12C | -14.1% | –
CC(C)(O)[C@@H]1CC[C@]2(CO)[C@@H](O)CC[C@](C)(O)[C@H]2[C@@H]1O[C@@H]1O[C@H](CO)[C@@H](O)[C@H](O)[C@H]1O | -5.28% [at 17.3 µM] | –
COCC1OC(n2cnc3c(=O)[nH]cnc32)C(O)C1O (configuration not stated) | -4.51% | –
C[C@@H]1C(=O)O[C@H]2[C@H]1CC[C@@]1(C)C(=O)C=C[C@@](C)(O)[C@H]21 | – | inactive
CC(=O)O[C@H]1[C@H](O[C@H]2CC[C@]34C[C@]35CC[C@]3(C)[C@@H]([C@@]6(C)CC[C@@H](C(C)(C)O)O6)[C@@H](O)C[C@@]3(C)[C@@H]5C[C@H](O[C@@H]3O[C@H](CO)[C@@H](O)[C@H](O)[C@H]3O)[C@H]4C2(C)C)OC[C@@H](OC(C)=O)[C@@H]1O | 3.05% | –
C=C(C(=O)O)C1CC(O)C2(C)CCCC(C)(O)C2C1 (configuration not stated) | – | inactive
C[C@@H]1O[C@@H](OC[C@H]2O[C@@H](OCc3ccccc3)[C@H](O)[C@@H](O)[C@@H]2O)[C@H](O)[C@H](O)[C@H]1O | -12.5% [at 17.3 µM] | –
COc1ccc(/C=C/C(=O)O[C@@H]2[C@@H](OC(C)=O)[C@@H](OC(C)=O)[C@H](O[C@H]3[C@@H]4C=CO[C@@H](O[C@@H]5O[C@H](CO)[C@@H](O)[C@H](O)[C@H]5O)[C@@H]4[C@@]4(CO)O[C@@H]34)O[C@H]2C)cc1 | – | inactive [at 17.3 µM]
C/C(=C\CCC(C)C1CC(O)C2(C)C3CCC4C(C)(C)C(OC5OCC(O)C(O)C5O)CCC45CC35CC(O)C12C)C(=O)O (configuration not stated) | -4.16% [at 17.3 µM] | –
C=C1C[C@]23C[C@H]1CC[C@H]2[C@]1(C)CC[C@H](O)[C@@](C)(C(=O)O)[C@H]1[C@@H]3C(=O)O | -17.6% | –
CC1(C)CC[C@]2(C(=O)O)CC[C@]3(C)C(=CCC4[C@@]5(C)C(=O)C[C@H](O)[C@@](C)(CO)C5CC[C@]43C)[C@@H]2C1 (some centres not stated) | 3.87% [at 17.3 µM] | –
CC(C)(O)C1CC=C(C(=O)OC[C@H]2O[C@@H](OC(=O)C3=CCC(C(C)(C)O)CC3)[C@H](O)[C@@H](O)[C@@H]2O)CC1 (some centres not stated) | 0.947% [at 17.3 µM] | –
C[C@@H]1O[C@@H](O[C@H]2[C@H](OC(=O)[C@]34CCC(C)(C)C[C@H]3C3=CCC5[C@@]6(C)C[C@@H](O)[C@@H](O)[C@@](C)(CO)C6[C@H](O)C[C@@]5(C)[C@]3(C)CC4)OC[C@H](O)[C@@H]2O)[C@H](O)[C@H](O)[C@H]1O[C@@H]1OC[C@@H](O)[C@H](O[C@H]2O[C@H](C)[C@@H](O)[C@H](O)[C@@H]2O)[C@H]1O (some centres not stated) | -2.76% [at 9.23 µM] | –
CC1=CCC[C@@H]2[C@](CCc3ccoc3)(C(=O)O)[C@H](C)CC[C@@]12C | -13.4% | –

Structure (SMILES) | activity change, negative = viability loss | outcome
Cc1occc(=O)c1O[C@@H]1O[C@H](COC(=O)CC(C)(O)CC(=O)O)[C@@H](O)[C@H](O)[C@H]1O (some centres not stated) | -3.18% [at 17.3 µM] | –
CC1=CC(=O)CC(C)(C)C1CO[C@@H]1O[C@H](CO)[C@@H](O)[C@H](O)[C@H]1O (some centres not stated) | – | inactive
CSCC1OC(n2cnc3c(N)ncnc32)C(O)C1O (configuration not stated) | – | inactive
COC(=O)C1=COC(O[C@@H]2O[C@H](COC(=O)/C=C/c3ccc(O)cc3)[C@@H](O)[C@H](O)[C@H]2O)C2C(CO)=CCC12 (some centres not stated) | 1.37% [at 17.3 µM] | –
CC1OC(O[C@@H]2[C@@H](O)[C@H](OC(=O)[C@]34CCC(C)(C)C[C@H]3C3=CCC5[C@@]6(C)CC[C@H](O[C@@H]7O[C@H](C(=O)O)[C@@H](O)[C@H](O[C@@H]8OC[C@@H](O)[C@H](O)[C@H]8O)[C@H]7O[C@@H]7O[C@H](CO)[C@H](O)[C@H](O)[C@H]7O)[C@@](C)(C=O)C6CC[C@@]5(C)[C@]3(C)C[C@H]4O)O[C@H](C)[C@@H]2OC2OC(C)C(OC3OCC(O)C(O)C3O)C(O)C2O)C(O)C(O)C1O (some centres not stated) | -4.28% [at 9.23 µM] | –
C#CCCCn1cc(-c2cccc3c2N[C@@H](C)CC(=O)N3)cn1 | -25.1% | –
COC1CC(O[C@H]2CC[C@@]3(C)C(=CC[C@]4(O)C3[C@H](O)[C@@H](O)[C@]3(C)[C@@H]([C@H](C)O)CC[C@@]34O)C2)OC(C)C1OC1CC(OC)C(OC2CC(OC)C(OC3OC(C)C(OC4OC(CO)C(O)C(O)C4O)C(OC)C3O)C(C)O2)C(C)O1 (some centres not stated) | 1.87% [at 9.23 µM] | –
CC1=C2CC(C)(C)CC2C(O)C2=C(C1)C(=O)OC2O (configuration not stated) | -19.3% | –
CCOC(=O)C(CCc1ccccc1)NC(C)C(=O)N1Cc2ccccc2CC1C(=O)O (configuration not stated) | -2.55% | –
C/C=C(/C)C(=O)O[C@H]1C[C@]2(C)O[C@@H]2[C@@H](OC(C)=O)[C@@]2(C)CC[C@@](O)(C(C)C)[C@H]12 | -15.8% | –
COc1cc(C2CC(=O)Nc3c2cc(Br)c2ccccc32)cc(OC)c1OC (configuration not stated) | 1.81% | –
C=C(C)[C@@H]1CC[C@]2(CO)CC[C@]3(C)[C@H](CC[C@@H]4[C@@]5(C)CC[C@H](O)C(C)(C)[C@@H]5CC[C@]43C)[C@@H]12 | -1.18% [at 17.3 µM] | –
O=C(/C=C/c1ccc(O)cc1)OCC1OC(O)C(OC2OC(CO)C(O)C(O)C2O)C(O)C1O (configuration not stated) | -4.53% [at 17.3 µM] | –
CN(C)CCC[C@]1(c2ccc(F)cc2)OCc2cc(C#N)ccc21 | -5.56% | –
O=C(/C=C/c1ccc(O)c(O)c1)O[C@H]1[C@H](OC2CCCCC2O)O[C@H](CO)[C@@H](O)[C@@H]1O (some centres not stated) | -5.19% [at 17.3 µM] | –
CC(C)/C=C1/NC(=O)C(C(C)C)n2c1nc1c(O)cccc1c2=O (configuration not stated) | -24.8% | –
C/C=C(\C)C(=O)OC[C@H]1O[C@H](O[C@H]2O[C@H](CO)[C@@H](O)[C@H](O)[C@H]2O[C@@H]2O[C@H](CO)[C@@H](O)[C@H](O)[C@H]2O)[C@H](O[C@@H]2O[C@H](CO)[C@@H](O)[C@H](O)[C@H]2O)[C@@H](O)[C@@H]1O | – | inactive [at 17.3 µM]
CC1=CCC(O)C2(C)CCC3C(C)C(=O)OC3C12 (configuration not stated) | -6.31% | –
C[C@@H]1C[C@@H](O)[C@@]2(CO)C(CO)=CCC[C@@H]2[C@@]12C[C@@H](c1ccoc1)OC2=O | -5.25% | –
